Bioassay records as filed in PubChem BioAssay.
Only some compounds are listed: those with a hit (about 7.9% of all), similar ones and a draw of the others.
Marburg entry inh – qHTS for inhibitors of binding or entry into cells for Marburg Virus; Marburg virus pseudotyped entry inhibition, cell reporter; Potency, µM (highest dose often 37.8 µM), for the others: at the highest dose activity change, negative = inhibition, usual class: inhibitors; actives 1.8% (n = 300,000); AID 540276, 2011; calls by dose curve; tested in HEK293 cells; note: potency is the fitted concentration of half-maximal effect
HCMV antiviral – qHTS Assay for inhibitors of the human cytomegalovirus (HCMV) | activity change, negative = inhibition, % at 57.5 µM | actives 4.5% (n = 410,000) | AID 1259415, 2018 | HFF cells, HCMV-luciferase reporter, 72 h; stronger effect = lower value; in the data active = activity change below about -60%; inconclusive = no clear call, values can overlap the other calls; inactive = above about -39%
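After 16 h attachment at 37C, HFF cells received test compound and HCMV-luciferase (1 PFU/cell); reporter luminescence read 72 h later, data normalized against buffer-only and known inhibitor Salinomycin.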
FMDV antiviral – High Throughput Screening for Foot and Mouth Disease Virus Antivirals | actives 1.2% (n = 410,000) | Potency, µM (doses to about 57.9 µM), inactives show at the highest dose activity change, negative = inhibition, hits mostly inhibitors | FMDV antiviral cell-based qHTS; calls by dose curve; tested in HEK293T cells; note: read-out not given here; potency is the fitted concentration of half-maximal effect; nearly all actives have a fitted effect of over 45% in size
HCV inh – qHTS Assay for Inhibitors of Hepatitis C Virus (HCV); Huh7.5.1 HCVcc-Cre infection, luciferase reporter, 44 h; actives 3.4% (n = 340,000); Potency, µM (doses to about 41.8 µM), for the others: at the highest dose activity change, negative = inhibition, usual class: inhibitors; active = well fitted inhibition curve with a large enough effect; inconclusive = small, poorly fitted or top-dose-only effect, or another doubt; inactive = no such curve, though single readings can be large or run the other way; note: potency is the fitted concentration of half-maximal effect
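Reporter virus HCVcc-Cre (~0.5 moi) infects cells exposed to compound; seeding density 1,000 cells/well with 4 h settling beforehand. Luminescence, 15 sec read, taken 44 h post-infection following a 15 min RT substrate incubation.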
Lassa entry inh – qHTS for Inhibitors of binding or entry into cells for Lassa Virus. Lassa virus pseudotype entry inhibition, cell reporter. Potency, µM (series often up to 37.9 µM), for inactives: at the top dose activity change, negative = inhibition, usual class: inhibitors. actives 1.2% (n = 300,000); calls by dose curve; tested in HEK293 cells; note: potency is the fitted concentration of half-maximal effect; nearly all actives have a fitted effect of over 50% in size
* = called active by the depositor; ? = inconclusive; . = no result shown; [ ] = remark or other dose. % is set by controls: 0 for no effect and ±100 for the full control effect.

SMILES	Marburg entry inh	HCMV antiviral	FMDV antiviral	HCV inh	Lassa entry inh
CCOc1ccc(CN2CCN(CC(O)Cn3c4ccccc4c4ccccc43)CC2)cc1 (stereo not given)	?	-1	-5%	18%	?
O=C(COc1cccc2c1CCN(Cc1ccccc1)C2=O)N1CCCCC1	16%	-26	-28%	?	-24%
CCC1(C2CCN(Cc3c(C)[nH]c4ccccc34)CC2)NC(=O)N(Cc2ccc3c(c2)OCO3)C1=O (stereo not given)	.	.	-4%	.	.
Cc1cc2oc(C(=O)N(Cc3ccccc3)C3CCS(=O)(=O)C3)cc(=O)c2cc1C (stereo not given)	25%[46.1 µM]	2	-20%	.	-10%[46.1 µM]
COCCNC(=O)C(NC(=O)C1CCC(C)CC1)C(C)C (stereo not given)	.	5	-5%	22%	.
COc1cc(CN2CCN(CC#Cc3ccccc3)CC2CCO)cc(OC)c1 (stereo not given)	.	95	-6%	12%	.
O=[N+]([O-])c1ccc(-c2cnc(SC(c3ccccc3)c3ccccc3)[nH]2)cc1	?	?	?	?	3.5µM*
CCOc1ccc(-n2c(SCc3cc(=O)oc4cc(C)ccc34)nnc2-c2cccnc2)cc1	-1%	-65*	10%	?	-10%
Cc1cc(C)c2nc(NC(=O)c3ccc(OCC4CCCO4)cc3)sc2c1 (stereo not given)	?	?	-22%	?	7%
O=C(C1=C[C@H](c2ccc3c(c2)OCO3)C[C@H](OCCCCO)O1)N1CCN(Cc2ccc3c(c2)OCO3)CC1	.	22	0%	-26%	.
O=C(C[n+]1cccc(/C=N/O)c1)NC(=O)Nc1ccccc1	.	13	.	.	.
COc1ccc(NCc2nnc(SCC(=O)c3ccc(OC)cc3)o2)cc1	?	-8	0%	?	1%
CCO[C@H]1OC(C(=O)N2CCOCC2)=C[C@@H](c2coc3ccccc3c2=O)[C@@H]1CCCO	.	-23	-19%	35µM*	.
CC(=O)N1c2ccc(S(=O)(=O)N3CCC(C(=O)NCc4ccc(Cl)cc4)CC3)cc2CC1C (stereo not given)	-6%[46.1 µM]	?	-30%	?	?
COc1ccccc1NC(=O)Cn1c(C)cc(=O)c2cccc(OC)c21	?	-10	7.1µM*	?	-19%
CCCCOc1cccc2c(=O)n(CC(=O)Nc3ccc4c(c3)OCCO4)ccc12	.	-4	-7%	.	.
COc1ccccc1NS(=O)(=O)c1cccc(NC(=O)c2cncc(Br)c2)c1	3.5µM*	?	-5%	13µM*	?
COc1ccc(NC(=O)c2ccc(-c3ccccc3)cc2)cc1NS(=O)(=O)c1ccc(F)cc1	?	-95*	?	4µM*	?
O=c1c(-c2ccc(F)cc2)nc2cnc(Oc3ccccc3)nc2n1C1CC1	.	.	-2%	.	.
O=C(O)C1CCCN1C(=O)c1cccc(Cl)c1 (stereo not given)	.	22	.	.	.
CCOC(=O)c1cccc(C2=CC(=O)C[C@H](c3ccc(OC)c(OC)c3)C2)c1	.	16	40µM*	13µM*	.
COc1ccc(C(=O)NN/C(C)=C/C(=O)c2ccccc2)cc1	4%[46.1 µM]	18	-4%	-21%	-2%[46.1 µM]
CC(=O)N(Cc1c(C)nn(-c2ccccc2)c1Cl)c1ccc(Cl)cc1	2%	-27	?	?	-2%
CC(=O)Nc1ccc2nc(C3CC3)n(Cc3ccc(Cl)cc3)c(=O)c2c1	.	9	49%	?	.
CCOC(=O)[C@]12Cc3cc(OC)ccc3[C@H]1N(CC(=O)OC)C(=O)c1cc(OC)ccc12	.	-107*	14µM*	.	.
O=C(O)c1cccc(NCc2ccncc2)c1	1%	-61*	.	.	.
COc1ccccc1CCn1cnc(-c2ccccc2F)c1CC(C)C	.	-83*	.	.	.
CN(C(=O)CSc1nc2ccc(NC(=O)c3ccc(F)cc3)cc2s1)c1ccccc1	?	-81*	?	.	?
Cc1ccc(NC(=O)CCNS(=O)(=O)c2ccc3c(c2)CCCC(=O)N3)cc1	.	-5	-6%	.	3%[46.1 µM]
Cn1nc(-c2ccc(C(=O)Nc3ccc(F)cc3)cc2)c2ccccc2c1=O	?	-30	40µM*	?	?
